Compound activity as filed in PubChem BioAssay.
Hits are enriched below; roughly 8.9% of the tested compounds scored in any of these assays.
KB-3-1 cytotox: KB-3-1 parental cell cytotoxicity; hit rate 1.4% among 400,000; KB-3-1 viability, CellTiter-Glo ATP luminescence, 72 h; Potency, µM (titrated, usually from 46.1 µM), hits mostly cytotoxic; further: potency means the concentration at half of the fitted maximal effect; on the % scale 0 is the no-effect control and ±100 the full control effect; nearly all actives have a fitted effect of over 60% in size
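Parental KB-3-1 adenocarcinoma cells in phenol-red-free DMEM with 10% FBS were pin-treated with compounds at several concentrations, incubated 72 h at 37 °C, and viability read by CellTiter-Glo luminescence; concentration-effect curves were fitted after normalization.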
MCF10A rereplic: DNA re-replication induction in MCF 10a cells; MCF 10A DNA re-replication, Hoechst nuclear intensity, 48 h; Potency, µM (highest dose often 46.1 µM), inactives show at the highest dose activity, positive = re-replication, usual class: activators; hit rate 2.9% among 350,000; further: potency means the concentration at half of the fitted maximal effect; % of control where 0% means no effect; nearly all actives have a fitted effect of over 50% in size
DRD3 agonist: activates the human D3 dopamine receptor; P35462; AID 652048; D3R DiscoveRx beta-arrestin cells, luminescence, 90 min; max activation, %; hit rate 0.58% among 410,000; in the data active means max activation above about 30%; further: 0% is about no effect
Target sequence (P35462 whole entry, looked up): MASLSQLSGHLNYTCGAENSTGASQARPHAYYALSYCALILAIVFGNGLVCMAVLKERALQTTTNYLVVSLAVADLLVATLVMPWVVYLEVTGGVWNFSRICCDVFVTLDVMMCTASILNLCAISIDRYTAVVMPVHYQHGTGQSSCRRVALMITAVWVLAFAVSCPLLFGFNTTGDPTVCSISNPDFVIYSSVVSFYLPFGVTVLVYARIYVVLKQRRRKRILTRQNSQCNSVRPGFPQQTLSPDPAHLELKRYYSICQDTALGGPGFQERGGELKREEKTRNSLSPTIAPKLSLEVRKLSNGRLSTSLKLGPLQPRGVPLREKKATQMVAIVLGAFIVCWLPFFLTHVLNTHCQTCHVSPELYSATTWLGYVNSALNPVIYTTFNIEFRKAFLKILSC
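Agonist mode: compounds and dopamine controls were applied to plated cells for 90 min at 37 degrees C after an overnight attachment at 1500 cells/well. Luminescent read-out followed 30 - 60 minutes at room temperature with DiscoveRx detection reagent.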
KB-V1 MDR tox: KB-V1 MDR subline cytotoxicity; Potency, µM (doses to about 46.1 µM), usual class: cytotoxic; hit rate 3.4% among 400,000; AID 1347076; KB-V1 MDR cells viability, CellTiter-Glo, 72 h; further: potency means the concentration at half of the fitted maximal effect; on the % scale 0 is the no-effect control and ±100 the full control effect; nearly all actives have a fitted effect of over 60% in size
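Luminescent ATP read-out (CellTiter-Glo, 10 min) measures survival of drug-selected KB-V1 MDR cells after 72 h, 37 degrees C compound exposure. Medium: phenol-red-free DMEM, 10% FBS. Values from fitted concentration-response curves.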
SW480 rereplic: inducers of DNA re-replication in SW480 colon cancer cells | AID 624297 | Potency, µM (series often up to 46.1 µM), for inactives: top-dose re-replication activation, actives largely listed as activators | hit rate 1.8% among 340,000 | SW480 DNA re-replication, Hoechst DNA content imaging, 48 h; further: potency means the concentration at half of the fitted maximal effect; % of control where 0% means no effect; nearly all actives have a fitted effect of over 55% in size
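Per well, 250 cells were exposed to pinned compound for 48 hr. Nuclear DNA was visualised with Hoechst (40 min, 37 C) and total object intensity recorded by fluorescence scanning.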
DRD3 antagonist: antagonists of human D3 dopamine receptor; max response, negative = inhibition, %; P35462; D3R cells, DiscoveRx beta-arrestin luminescence, antagonist mode; hits give low values; hit rate 2.5% among 360,000; in the data active means max response below about -50%; inconclusive means no clear call, values can overlap the other calls; further: on the % scale 0 is the no-effect control and ±100 the full control effect
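Cells plated overnight at 1500 cells/well, then exposed to library compounds with dopamine controls for 90 minutes at 37 degrees C. DiscoveRx reagent added for 30–60 minutes at room temperature; luminescence read, quantitative HTS format.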
* marks the source's active call; other numbers are inactive results; i = inactive; ? = inconclusive; / = not tested or not shown; ! = not active in a repeat; [ ] = remark or other dose. Unless noted, the call rests on the fitted dose curve; in most records, active means well fitted curve in the direction sought with a large enough effect; inconclusive means small, poorly fitted or top-dose-only effect, or another doubt; inactive means no such curve, though single readings can be large; an effect the other way counts as inactive or inconclusive.

SMILES | KB-3-1 cytotox | MCF10A rereplic | DRD3 agonist | KB-V1 MDR tox | SW480 rereplic | DRD3 antagonist
COc1ccccc1CN1CCN(C2CCN(C(=O)NC(C)C)CC2)C(=O)C1=O | i | / | 4.8 | ? | / | /
CCCCNc1c(-c2ccc(OC)c(SC(C)CC)c2)nc2cnccn12 (centres undefined) | ? | ? | 53.0* | ? | ? | 78.7
CCC(=O)N1CCN(c2ccc(NC(=O)COc3ccc(C)cc3C)cc2)CC1 | i | 13.0% | 16.9 | i | 0.2% | 11.1
O=c1c(-c2ccccc2)c1-c1ccccc1 | / | ? | 7.7 | / | 5.96µM* | /
COc1ccc(NC(=S)N2CCCN(Cc3cccc(Cl)c3)C2)cc1 | i | ? | -12.6 | i | 12.7% | -80.2*
COc1cccc(C(=O)NCCS(=O)(=O)N2CCC(C)CC2)c1 | i | 6.2% | 2.7 | 23.1µM* | -4.2% | 12.5
Cc1cc2oc(=O)cc(C)c2c2occ(-c3ccc(Cl)cc3)c12 | i | / | -6.1 | i | / | /
Cc1cccc(C(=O)Nc2nnc(S(=O)(=O)N(C)c3ccccc3C)s2)c1 | / | / | -28.4 | / | / | /
Nc1cc(OCC(F)(F)F)cc([N+](=O)[O-])c1 | i | -0.1% | 3.6 | i | 3.2% | 4.0
Cc1ccc(CCNC(=O)C2CCN(Cc3nc(-c4ccccc4C)oc3C)CC2)cc1 | ? | / | -9.8 | ? | / | /
Cn1cc(CC(=O)NCCN2CCOCC2)c2ccccc21 | i | 14.9% | 0.2 | i | 23.1µM* | 4.0
NNc1nc2ccc(Cl)cc2s1 | ? | 20.6µM* | 2.6 | ? | ? | 2.3
O=C(CCSc1ccccc1)Nc1ncccn1 | i | 20.6µM* | -1.5 | i | 23.0% | 7.7
Cc1[nH][nH]c(=O)c1C(c1c(C)[nH][nH]c1=O)c1cn(Cc2ccc(Cl)c(Cl)c2)c2ccccc12 | 23.1µM* | ? | -19.2 | 13µM* | 9.2µM* | -29.6
Nc1nc(-c2ccc(Cl)cc2)c(S(=O)(=O)c2ccccc2)s1 | i | 7.5% | -8.3 | i | -8.4% | 0.2
Cc1ccsc1/C=N/NC(=O)c1cc(-c2ccncc2)nc2ccccc12 | 1.16µM* | 0.731µM* | 2.4 | ? | 1.46µM* | 0.1
Cc1nc2c(ccc3nc(NC(=O)c4ccc5c(c4)OCCO5)sc32)s1 | i | 2.31µM* | 11.0 | i | ? | -21.1
CCOc1ccc(NC(=O)Cn2c(CCC(=O)O)ccc2-c2ccc(Cl)cc2)cc1 | i | / | 0.5 | i | / | /
O=C(NC1CCCCC1)C(c1cccnc1)N(C(=O)CCl)c1ccccc1Cl (centres undefined) | 10.3µM* | 6.5% | -15.8 | ? | ? | -10.8
COc1ccccc1CN1C2CCCC1CC(NC(=O)/C=C/c1ccccc1)C2 (centres undefined) | i | 7.3% | -16.4 | i | 3.9% | -64.5*
O=C(c1cc(-c2ccncc2)nc2ccccc12)N1CCN(c2ccccn2)CC1 | 13µM* | 10.3µM* | 17.8 | ? | 18.4µM* | 20.2
O=C(Nc1cccc2ncccc12)c1cc([N+](=O)[O-])ccc1Cl | 18.4µM* | ? | 1.4 | ? | ? | 0.5
C[C@@H](CN(C)C)CN1c2ccccc2CCc2ccccc21 | / | 0.3%[20.6 µM] | / | / | -7.0%[20.6 µM] | /
NS(=O)(=O)c1ccc(NC(=S)Nc2ccc(S(=O)(=O)N3CCCC3)cc2)cc1 | i | 22.0% | -0.3 | i | -22.9% | 2.4
COc1ccc2[nH]c3c(N4CC(C)OC(C)C4)ncnc3c2c1 (centres undefined) | i | -1.1% | 4.0 | i | -13.0% | 20.1
SMILES | KB-3-1 cytotox | MCF10A rereplic | DRD3 agonist | KB-V1 MDR tox | SW480 rereplic | DRD3 antagonist
COc1cccc(Cn2c(=O)c3ccccc3n3nc(C)cc23)c1 | ? | ? | 9.6 | 20.6µM* | -4.1% | 14.7
Cc1ccc(NC(=O)N(C2CCCCC2)C(C)c2cccnc2)cc1C (centres undefined) | i | -1.4% | 2.4 | i | -8.8% | 2.7
Cc1ccc(NS(=O)(=O)c2cc(C(=O)Nc3cccc(N(C)S(C)(=O)=O)c3)ccc2C)c(C)c1 | i | 2.7% | 42.5* | 16.4µM* | -7.9% | 59.0
CC(=O)Nc1nnc(SCC(=O)N2CCCc3ccccc32)s1 | i | 1.84µM* | 8.6 | i | -10.5% | 0.1
COc1ccc(C=O)cc1OS(=O)(=O)c1ccc(NC(C)=O)cc1 | i | ? | -5.8 | i | 18.4µM* | 0.3
COc1ccccc1N1CCN(C(=O)C2CCCN(S(=O)(=O)c3ccc4c(c3)oc(=O)n4C)C2)CC1 (centres undefined) | 10.3µM*! | 21.4% | 17.1 | ? | -4.5% | 31.0
Cn1ccnc1COc1ccc(C=O)cc1 | i | 0.1% | 1.0 | ? | -3.2% | 23.9
CCCCn1c(NCc2cc(Cl)ccc2O)nc2ccccc21 | ? | / | -0.5 | 13µM* | / | /
CCOc1cccc2cc(-c3nc4sc(C(=O)Nc5ccc(C)cc5)c(C)c4c(=O)[nH]3)c(=O)oc12 | i | / | -7.1 | i | / | /
O=C(Nc1cnc2ccccc2c1)N1CCCCC1 | i | -0.9% | -6.7 | i | -3.1%[9.22 µM] | 0.0
CC1(C)Cc2nc3sc4c(=O)n(CC(N)=O)cnc4c3cc2CO1 | i | -10.9% | 7.1 | i | -1.6% | 10.4
Cc1cc(C)cc(NC(=O)c2cccc(C(=O)Nc3cc(C)cc(C)c3)c2)c1 | i | / | 4.4 | i | / | /
CCOc1ccc(S(=O)(=O)NCCc2csc3nc(-c4ccc(F)cc4)nn23)cc1 | / | / | -9.6 | / | / | /
O=C(C(Br)=Cc1ccccc1)c1ccccc1 | / | 16.4µM* | -34.4 | / | 2.91µM* | ?
CC(=NCc1ccco1)c1c(O)n(C2CCCCC2)c(=O)[nH]c1=O | i | 6.0% | 0.6 | 5.8µM* | 11.6% | ?
CCC1=Nc2cc(C(=O)NCCCOC)ccc2Sc2ccccc21 | 0.82µM* | ? | -5.1 | 0.231µM* | 1.3µM* | -9.8
CC1CCc2c(nc3nc[nH]n3c2=O)C1 (centres undefined) | i | -3.7% | 3.3 | i | -0.6% | -53.1*
CCc1cc(-c2nnn(CCC3COCCO3)c2CC)ccc1-c1cn(Cc2ccccc2)nn1 (centres undefined) | ? | / | 18.5 | 1.84µM* | / | 29.5
Cc1ccc(OCCn2c(=S)[nH]c3ccccc32)c(C(C)C)c1 | 14.6µM* | ? | 1.3 | i | 4.5% | 3.2
O=C(OCc1nc2ccccc2s1)c1ccc(Br)s1 | i | -15.4% | -13.8 | i | -4.0% | -7.3
CCS(=O)(=O)c1ccc(O)c(Nc2cc(C)nc(SC)n2)c1 | i | / | 6.0 | i | / | /
